# Reference: PubChem BioAssay (NCATS)
# Values without a mark were called inactive. Results filed as inconclusive are left out. A call without a number means that no potency is given here. Calls of active or inactive are those of the source. Unless noted, calls follow the shape of the dose curve; as a rule, active = well fitted curve in the direction sought with a large enough effect; inconclusive = small, poorly fitted or top-dose-only effect, or another doubt; inactive = no such curve, though single readings can be large; an effect the other way counts as inactive or inconclusive.
# What was measured:
# [1] = target: Ubiquitin carboxyl-terminal hydrolase 1 (Homo sapiens) (UniProt O94782); assay: Inhibitors of USP1/UAF1: Pilot qHTS (AID 504865); also: nearly all actives have a fitted effect of over 35% in size; also: potency is read from the fitted curve at half-maximal effect;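 as to activity change, negative = inhibition: rhodamine fluorescence freed from ubiquitin-rhodamine substrate followed over time; top concentration of the series differs between compounds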
# Chain of Ubiquitin carboxyl-terminal hydrolase 1 (Homo sapiens) (O94782 whole entry, looked up): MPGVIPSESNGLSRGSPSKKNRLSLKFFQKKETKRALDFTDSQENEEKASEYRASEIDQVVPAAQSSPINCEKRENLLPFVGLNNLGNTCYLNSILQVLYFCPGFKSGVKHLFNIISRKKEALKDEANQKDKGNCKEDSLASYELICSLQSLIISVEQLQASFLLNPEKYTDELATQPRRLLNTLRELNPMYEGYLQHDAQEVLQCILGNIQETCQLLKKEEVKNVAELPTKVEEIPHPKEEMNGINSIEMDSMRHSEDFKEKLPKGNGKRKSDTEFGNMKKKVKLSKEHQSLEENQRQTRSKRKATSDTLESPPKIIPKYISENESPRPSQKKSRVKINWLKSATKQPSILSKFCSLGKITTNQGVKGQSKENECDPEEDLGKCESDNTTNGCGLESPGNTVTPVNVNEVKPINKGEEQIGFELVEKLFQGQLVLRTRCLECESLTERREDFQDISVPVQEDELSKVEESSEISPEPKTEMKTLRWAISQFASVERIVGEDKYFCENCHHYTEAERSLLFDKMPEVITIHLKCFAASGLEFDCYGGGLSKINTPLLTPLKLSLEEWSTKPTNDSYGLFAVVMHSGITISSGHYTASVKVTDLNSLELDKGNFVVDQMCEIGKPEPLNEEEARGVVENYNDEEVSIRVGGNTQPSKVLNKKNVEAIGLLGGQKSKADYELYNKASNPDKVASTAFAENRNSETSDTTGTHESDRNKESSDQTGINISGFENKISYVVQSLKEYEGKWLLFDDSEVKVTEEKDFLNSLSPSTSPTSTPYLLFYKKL
# In short: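 In 50mM HEPES pH 7.8 containing 0.5mM EDTA, 1mM TCEP, 0.1 mg/ml BSA and 0.01% Tween-20, 1nM USP1/UAF1 is exposed to compound for 15 min, then Ub-Rho (150nM final) is added and fluorescence is read over time.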
# [2] = qHTS profiling for inhibitors of Plasmodium falciparum proliferation (AID 504749); also: potency is read from the fitted curve at half-maximal effect; as to all read-outs here: nearly all actives have a fitted effect of over 60% in size; conditions: P. falciparum in erythrocytes, SYBR Green DNA, 72 h; for activity, negative = inhibition: at 28.7 µM (top of the series)
# In short: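 P. falciparum-infected erythrocytes (0.3% parasitemia, 2.5% hematocrit) incubated with compound 72 h at 37 C, 5% CO2. Parasite DNA detected by SYBR Green after lysis, overnight at room temperature; normalised to 0.29 uM artemisinin and DMSO.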
# [3] = qHTS for differential inhibitors of proliferation of Plasmodium falciparum line 7G8 (AID 1815);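 also: parasite growth measured after three days of incubation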; also: potency is read from the fitted curve at half-maximal effect
# [4] = qHTS for differential inhibitors of proliferation of Plasmodium falciparum line GB4 (AID 1816); conditions: Potency: Plasmodium falciparum GB4 proliferation inhibition;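 also: parasite growth measured after 72 h incubation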; also: potency is read from the fitted curve at half-maximal effect
# [5] = qHTS for differential inhibitors of proliferation of Plasmodium falciparum line 3D7 (AID 1876); also: potency is read from the fitted curve at half-maximal effect;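 as to activity, negative = inhibition: parasite growth measured after three days of culture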
# [6] = qHTS for differential inhibitors of proliferation of Plasmodium falciparum line D10 (AID 1877);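 also: parasites grown with compound for 72 h before DNA staining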; also: potency is read from the fitted curve at half-maximal effect
# [7] = qHTS for differential inhibitors of proliferation of Plasmodium falciparum line Dd2 (AID 1882); conditions: Potency: Plasmodium falciparum Dd2 proliferation inhibition; also: nearly all actives have a fitted effect of over 65% in size; also: potency is read from the fitted curve at half-maximal effect
# In short: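 Dd2-infected erythrocytes (0.3% parasitemia, 2.5% hematocrit final) incubated with compound 72 h at 37 C, 5% CO2; lysed with saponin/Triton buffer containing SYBR Green I, incubated overnight in the dark, then read by fluorescence (485/535 nm). Normalized to 0.29 uM artemisinin and DMSO.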
# [8] = qHTS for differential inhibitors of proliferation of Plasmodium falciparum line W2 (AID 1883); conditions: Potency: Plasmodium falciparum W2 proliferation inhibition;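 also: parasites grown with compound for 72 h before lysis and staining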; also: potency is read from the fitted curve at half-maximal effect
# [9] = qHTS for differential inhibitors of proliferation of Plasmodium falciparum line HB3 (AID 1886); conditions: Potency: Plasmodium falciparum HB3 proliferation inhibition;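 also: parasites grown with compound for 72 h before SYBR Green readout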; also: potency is read from the fitted curve at half-maximal effect
# [10] = target: Voltage-gated inwardly rectifying potassium channel KCNH2 (Homo sapiens) (UniProt Q12809); assay: qHTS Assay for Small Molecule Inhibitors of the Human hERG Channel Activity (AID 588834);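 also: top concentration of the series differs between compounds; lower thallium flux fluorescence means stronger hERG block; nearly all actives have a fitted effect of over 50% in size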
# Chain of Voltage-gated inwardly rectifying potassium channel KCNH2 (Homo sapiens) (Q12809 whole entry, looked up): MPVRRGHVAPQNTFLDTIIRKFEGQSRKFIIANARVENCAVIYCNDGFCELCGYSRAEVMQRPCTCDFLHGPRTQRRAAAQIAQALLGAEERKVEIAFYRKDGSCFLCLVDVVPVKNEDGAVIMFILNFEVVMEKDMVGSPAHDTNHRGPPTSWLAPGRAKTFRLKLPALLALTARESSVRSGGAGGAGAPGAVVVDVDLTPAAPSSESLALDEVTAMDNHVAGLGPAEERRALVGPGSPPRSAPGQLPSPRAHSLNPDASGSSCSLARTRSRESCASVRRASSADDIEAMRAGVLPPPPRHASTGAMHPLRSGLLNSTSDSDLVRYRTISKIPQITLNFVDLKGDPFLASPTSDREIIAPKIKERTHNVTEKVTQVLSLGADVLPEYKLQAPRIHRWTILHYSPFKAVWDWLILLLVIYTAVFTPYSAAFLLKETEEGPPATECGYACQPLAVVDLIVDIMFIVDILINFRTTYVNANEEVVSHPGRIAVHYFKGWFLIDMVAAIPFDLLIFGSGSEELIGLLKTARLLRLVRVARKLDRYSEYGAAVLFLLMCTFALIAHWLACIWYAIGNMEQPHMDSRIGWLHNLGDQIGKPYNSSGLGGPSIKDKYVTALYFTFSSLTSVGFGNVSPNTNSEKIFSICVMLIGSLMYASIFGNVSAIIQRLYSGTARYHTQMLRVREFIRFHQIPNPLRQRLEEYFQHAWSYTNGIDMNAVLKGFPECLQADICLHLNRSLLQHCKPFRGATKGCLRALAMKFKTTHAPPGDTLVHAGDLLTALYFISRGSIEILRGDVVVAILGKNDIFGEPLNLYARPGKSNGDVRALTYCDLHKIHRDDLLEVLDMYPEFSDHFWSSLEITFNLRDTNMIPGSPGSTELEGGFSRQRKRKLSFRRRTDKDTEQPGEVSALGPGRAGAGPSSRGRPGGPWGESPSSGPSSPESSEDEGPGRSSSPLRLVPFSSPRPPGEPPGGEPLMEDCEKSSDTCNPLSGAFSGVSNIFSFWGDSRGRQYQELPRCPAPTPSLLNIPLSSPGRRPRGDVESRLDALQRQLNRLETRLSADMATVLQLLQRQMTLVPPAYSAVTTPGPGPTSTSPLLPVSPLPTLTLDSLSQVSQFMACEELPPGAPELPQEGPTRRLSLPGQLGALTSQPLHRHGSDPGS
# In short: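 hERG-BacMam U2OS, 2000 cells/well; 0.7X FluxOR loading 1 hr RT dark; cpd ~10 min 37 °C; stim buffer; FDSS fluorescence 2 min @ 1 s; AC50 Hill fit.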
# [11] = target: M-phase phosphoprotein 8 (Homo sapiens) (UniProt Q99549); assay: qHTS Validation Assay for Inhibitors for MPP8 Chromodomain Interactions with Methylated Histone Tails (AID 488949);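 also: 50 nM MPP8 with 50 nM peptide preformed then compounds added for 30 min; AlphaScreen signal from MPP8 chromodomain bound to biotinylated H3K9me3 peptide; top concentration of the series differs between compounds; nearly all actives have a fitted effect of over 55% in size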
# Chain of M-phase phosphoprotein 8 (Homo sapiens) (Q99549 whole entry, looked up): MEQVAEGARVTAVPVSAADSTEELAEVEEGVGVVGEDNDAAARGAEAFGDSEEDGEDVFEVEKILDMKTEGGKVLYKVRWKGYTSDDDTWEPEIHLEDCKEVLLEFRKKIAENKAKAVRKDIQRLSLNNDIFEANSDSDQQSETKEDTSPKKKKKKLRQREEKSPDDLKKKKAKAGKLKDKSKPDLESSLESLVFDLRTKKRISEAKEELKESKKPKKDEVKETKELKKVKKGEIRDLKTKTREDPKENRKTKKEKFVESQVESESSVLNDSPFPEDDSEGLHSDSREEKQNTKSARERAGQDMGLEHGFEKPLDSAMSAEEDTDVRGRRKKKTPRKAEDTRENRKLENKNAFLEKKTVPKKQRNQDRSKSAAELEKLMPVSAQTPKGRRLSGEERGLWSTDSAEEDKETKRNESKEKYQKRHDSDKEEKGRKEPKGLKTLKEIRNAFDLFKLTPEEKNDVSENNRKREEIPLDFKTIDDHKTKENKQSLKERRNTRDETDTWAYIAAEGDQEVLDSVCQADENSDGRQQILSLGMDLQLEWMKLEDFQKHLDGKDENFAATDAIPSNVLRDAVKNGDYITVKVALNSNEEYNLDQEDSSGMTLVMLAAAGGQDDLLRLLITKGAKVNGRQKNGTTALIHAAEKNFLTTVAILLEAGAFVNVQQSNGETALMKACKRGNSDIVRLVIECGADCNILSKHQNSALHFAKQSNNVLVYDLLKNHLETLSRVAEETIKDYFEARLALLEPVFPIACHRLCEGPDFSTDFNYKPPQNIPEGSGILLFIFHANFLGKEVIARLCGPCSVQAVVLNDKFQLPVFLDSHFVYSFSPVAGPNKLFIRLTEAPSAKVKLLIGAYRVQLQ
# In short: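 50 nM MPP8 + 50 nM b-H3K9me3 peptide, PBS pH 7.4/0.01% Tween-20, 30 min RT; + cpd 30 min RT; + AlphaScreen donor/Ni-chelate acceptor beads 10 ug/mL final, 30 min dark; luminescence read.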
# [12] = target: Thyrotropin-releasing hormone receptor (Homo sapiens) (UniProt P34981); assay: qHTS for Small Molecule Agonists and Allosteric Enhancers of Human TRH Receptor: Validation Screen for Agonists (AID 493127;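 active = calcium activation more than 3 SD above the typical response in the agonist read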;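 also: intracellular calcium rise by fluo-8 fluorescence before TRH EC20 addition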); conditions: TRH receptor agonist cell assay; at 2 µM; stronger effect = higher value
# Chain of Thyrotropin-releasing hormone receptor (Homo sapiens) (P34981 whole entry, looked up): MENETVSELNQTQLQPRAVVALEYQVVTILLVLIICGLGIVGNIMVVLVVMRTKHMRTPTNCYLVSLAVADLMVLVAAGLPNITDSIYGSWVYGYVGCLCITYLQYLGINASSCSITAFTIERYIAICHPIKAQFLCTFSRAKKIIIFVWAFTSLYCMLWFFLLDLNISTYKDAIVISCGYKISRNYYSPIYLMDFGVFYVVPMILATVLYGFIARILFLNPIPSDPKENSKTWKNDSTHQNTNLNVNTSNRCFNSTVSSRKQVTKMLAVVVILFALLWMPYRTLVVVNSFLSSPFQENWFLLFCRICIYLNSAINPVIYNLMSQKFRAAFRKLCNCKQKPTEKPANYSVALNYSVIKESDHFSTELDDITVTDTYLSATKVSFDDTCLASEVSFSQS
# In short: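 Cells 2000/well, 10% FCS, 18 h 33.5C/5% CO2 → fluo-8 Ca dye, RT 30 min–1.5 h → FDSS baseline 10 × 1 s → compound added → 230 cycles (1 s/cycle) agonist mode. TRH controls.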
# [13] = target: RecQ-like DNA helicase BLM (Homo sapiens) (UniProt P54132); assay: qHTS Validation Assay for Inhibitors of Bloom's syndrome helicase (BLM) (AID 2364)
# In short: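 50 nM BLM preincubated 15 min at room temperature with compound in pH 8.0 Tris buffer containing 2.5 ug/ml poly(dI-dC); started with 200 nM TAMRA/BHQ-2 forked duplex and 2 mM ATP (final). Unwinding read as TAMRA fluorescence increase, two reads 2 h apart.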
# [14] = AP1 Signaling Pathway (AID 357; active = well fitted curve in either direction with a large enough effect, not every such curve was filed as active;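 also: ME-180 reporter cells stimulated with EGF at its EC50 level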); conditions: ME-180 AP-1-bla reporter, EGF-induced, beta-lactamase ratio, 5 h
# In short: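 Cells are seeded overnight, exposed to compound titrations and an EC50 level of EGF for 5 hours at 37 °C, then loaded with CCF4 dye for 2.5 hours. Beta-lactamase activity under the AP-1 element is read as a blue/green ratio.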
# [15] = Stat Signaling Pathway (AID 446; active = well fitted curve in either direction with a large enough effect, not every such curve was filed as active;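 also: ME-180 cervical cancer cells given 40 pM IL-6 alongside compound; SIE-controlled beta-lactamase reporter measured as 460/530 nm FRET emission ratio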); conditions: ME-180 SIE beta-lactamase reporter, IL-6 stimulated, 5 h
# In short: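 Reporter line: ME-180 cervical carcinoma, SIE-beta-lactamase. Treatment: compound with 40 pM IL-6, 5 hrs, 37 C, in low-serum OPTI-MEM with 10 mM HEPES pH 7.3. Detection: 460/530 nm fluorescence.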
# [16] = target: Guanine nucleotide-binding protein G(i) subunit alpha-1 (Homo sapiens) (UniProt P63096); assay: qHTS Assay for Inhibitors of RGS12 GoLoco Motif Activity (Green Fluorophore) (AID 879);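 also: negative values mean loss of peptide binding seen as reduced polarization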
# Chain of Guanine nucleotide-binding protein G(i) subunit alpha-1 (Homo sapiens) (P63096 whole entry, looked up): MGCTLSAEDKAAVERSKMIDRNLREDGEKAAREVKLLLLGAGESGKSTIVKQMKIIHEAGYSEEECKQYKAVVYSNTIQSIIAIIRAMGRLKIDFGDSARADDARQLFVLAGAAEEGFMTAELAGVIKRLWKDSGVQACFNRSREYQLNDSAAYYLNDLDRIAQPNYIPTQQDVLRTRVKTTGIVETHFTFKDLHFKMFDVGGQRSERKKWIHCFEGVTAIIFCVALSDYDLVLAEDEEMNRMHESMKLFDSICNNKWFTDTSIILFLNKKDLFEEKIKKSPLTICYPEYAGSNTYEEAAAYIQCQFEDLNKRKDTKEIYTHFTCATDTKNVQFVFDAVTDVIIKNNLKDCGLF
# In short: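 Fluorescence polarization assay: 50 nM Gαi1 with 10 nM FITC-labeled RGS12 GoLoco peptide in 10 mM Tris pH 7.5, 150 mM NaCl, 0.1 mM GDP, 0.05% NP40, 10 min at room temperature with compound.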
# [17] = target: Pyruvate kinase (Leishmania mexicana) (UniProt Q27686); assay: qHTS Validation Assay for Inhibitors of Leishmania Mexicana Pyruvate Kinase (AID 945)
# Chain of Pyruvate kinase (Leishmania mexicana) (Q27686 2-499 E452W): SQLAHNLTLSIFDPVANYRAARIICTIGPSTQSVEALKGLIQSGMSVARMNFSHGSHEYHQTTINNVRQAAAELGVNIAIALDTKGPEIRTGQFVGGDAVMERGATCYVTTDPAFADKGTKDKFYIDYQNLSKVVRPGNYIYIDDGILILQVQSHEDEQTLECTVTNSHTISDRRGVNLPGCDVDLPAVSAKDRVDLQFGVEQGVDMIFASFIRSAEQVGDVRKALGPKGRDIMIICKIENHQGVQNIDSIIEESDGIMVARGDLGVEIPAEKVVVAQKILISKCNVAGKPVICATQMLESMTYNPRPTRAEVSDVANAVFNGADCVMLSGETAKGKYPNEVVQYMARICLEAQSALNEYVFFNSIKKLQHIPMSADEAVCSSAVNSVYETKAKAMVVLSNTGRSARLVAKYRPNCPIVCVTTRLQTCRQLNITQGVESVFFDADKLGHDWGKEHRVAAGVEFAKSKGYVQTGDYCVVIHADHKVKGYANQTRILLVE
# In short: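 Eight-point qHTS titrations; enzyme 0.2 nM LmPYK (E451W mutant); substrates 0.5 mM PEP, 0.1 mM ADP; 7 mM MgCl2; 1 h room temperature; PKLight luminescence normalized to neutral control.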
# [18] = target: Pyruvate kinase PKM (Homo sapiens) (UniProt P14618); assay: qHTS Assay for Activators of Human Muscle Pyruvate Kinase (AID 954; active = well fitted curve in the direction sought with a large enough effect, not every such curve was filed as active)
# Chain of Pyruvate kinase PKM (Homo sapiens) (P14618 whole entry, looked up): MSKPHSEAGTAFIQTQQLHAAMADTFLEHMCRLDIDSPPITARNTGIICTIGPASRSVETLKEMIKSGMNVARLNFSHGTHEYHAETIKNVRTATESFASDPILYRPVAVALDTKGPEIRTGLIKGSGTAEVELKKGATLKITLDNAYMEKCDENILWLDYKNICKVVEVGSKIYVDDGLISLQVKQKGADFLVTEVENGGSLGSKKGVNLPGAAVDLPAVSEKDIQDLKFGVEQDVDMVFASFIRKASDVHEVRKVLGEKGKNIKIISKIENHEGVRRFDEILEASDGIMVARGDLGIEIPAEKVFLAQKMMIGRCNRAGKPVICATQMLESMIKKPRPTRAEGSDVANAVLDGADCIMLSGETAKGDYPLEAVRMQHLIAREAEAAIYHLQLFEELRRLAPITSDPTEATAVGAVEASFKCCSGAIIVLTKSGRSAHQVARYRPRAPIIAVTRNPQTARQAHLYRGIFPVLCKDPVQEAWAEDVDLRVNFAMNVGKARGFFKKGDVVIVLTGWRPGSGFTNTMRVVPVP
# In short: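 Human PKM2 activity is measured as ATP generation, detected by luciferase-coupled luminescence. The enzyme (0.1 nM) acts on 0.5 mM PEP and 0.1 mM ADP for 1 h at ambient temperature; data are normalized to uninhibited and full-inhibition wells.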
# [19] = target: alpha-glucosidase (Oryza sativa, rice) (UniProt Q653V4); assay: Counterscreen for Glucocerebrosidase Inhibitors: qHTS Assay for Rice alpha-Glucosidase at pH 5.0 (AID 997)
# In short: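 Rice alpha-glucosidase (4 nM final) with 400 uM 4-methylumbelliferyl-alpha-D-glucopyranoside in citrate buffer pH 5.0, 20 min at room temperature, stopped at pH 10; fluorescence 365/440 nm, compounds 0.7 nM–77 uM, AC50 from Hill fits.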
# [20] = qHTS Assay for Modulators of Human Peripheral Myelin Protein 22 (PMP22) Expression/Activity (AID 1967; active = well fitted curve in the direction sought with a large enough effect in the signal ratio; the % refers to the signal ratio)
# In short: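 Luminescence ratio of Pmp22 promoter-driven green luciferase to EF-alpha-driven red luciferase, in engineered mouse MSC80 Schwann cells, served as read-out. Compounds were incubated 24h; untreated cells defined 0% Activity; curves were classified by r2, magnitude and activity.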
# [21] = at 7.69 µM (top of the series) unless noted
compound,measurement,setting,value
CO[C@H]1/C=C/O[C@@]2(C)Oc3c(C)c(O)c4c(O)c(c(/C=N\N5CCN(C6CCCC6)CC5)c(O)c4c3C2=O)NC(=O)/C(C)=C\C=C\[C@H](C)[C@H](O)[C@@H](C)[C@@H](O)[C@@H](C)[C@H](OC(C)=O)[C@@H]1C,Potency,[1],56.2 µM (active)
same,Potency,[2]; parasite line A,1.58 µM (active)
same,Potency,[2]; parasite line B,0.631 µM (active)
C=C1/C(=C\C=C2/CCC[C@]3(C)[C@@H]([C@H](C)CCCC(C)(C)O)CC[C@@H]23)C[C@@H](O)C[C@@H]1O,"activity, negative = inhibition",[2]; parasite line A,-3.09%
same,"activity, negative = inhibition",[2]; parasite line B,-9.52%
O=C(CCc1ccc(O)cc1)c1c(O)cc(O)cc1O[C@@H]1O[C@H](CO)[C@@H](O)[C@H](O)[C@H]1O,Potency,[1],inactive
Cc1cn([C@H]2C[C@@H](N=[N+]=[N-])[C@@H](CO)O2)c(=O)[nH]c1=O,Potency,[3],inactive
same,Potency,[4],inactive
same,Potency,[5],inactive
same,Potency,[6],inactive
same,Potency,[7],inactive
same,Potency,[8],inactive
same,Potency,[9],inactive
same,Potency,[10],inactive
CNC(=O)[C@H]1O[C@@H](n2cnc3c(NCc4cccc(I)c4)ncnc32)[C@H](O)[C@H]1O,Potency,[3],7.94 µM (active)
same,Potency,[7],inactive
same,Potency,[8],8.91 µM (active)
same,Potency,[11],inactive
same,activation,[12],1.38%
same,Potency,[10],inactive
CC(C)C1NC(=O)[C@H](CCCCN)NC(=O)[C@@H](Cc2c[nH]c3ccccc23)NC(=O)[C@H](Cc2ccc(O)cc2)NC(=O)[C@H](C)N(C)C(=O)[C@H](Cc2ccccc2)NC1=O (some centres not stated),Potency,[3],inactive
same,Potency,[4],inactive
same,Potency,[5],inactive
same,Potency,[6],inactive
same,Potency,[7],inactive
same,Potency,[9],inactive
same,Potency,[13],inactive
same,Potency,[11],inactive
same,activation,[12],-0.438%
same,Potency,[10],inactive
C[C@H]1CC2[C@@H]3CCC4=CC(=O)C=C[C@]4(C)[C@@]3(F)[C@@H](O)C[C@]2(C)[C@@]1(O)C(=O)CO (some centres not stated),Potency,[7],inactive
same,Potency,[8],10 µM (active)
same,Potency,[13],inactive
same,Potency,[11],inactive
same,Potency,[10],inactive
N=C1Sc2ccccc2C2=NCCCN12,"activity change, negative = inhibition",[14]; [21],18% [at 38 µM]
same,"activity, negative = inhibition",[15]; [21],-18.9% [at 38 µM]
same,outcome,[16],inactive
same,Potency,[17],inactive
same,outcome,[18],inactive
same,outcome,[19],inactive
same,Potency,[5],inactive
same,Potency,[6],inactive
same,Potency,[7],inactive
same,Potency,[13],inactive
same,activation,[12],0.125%
same,Potency,[10],inactive
NCCC(=O)NCCc1cnc[nH]1,"activity change, negative = inhibition",[14]; at 17.2 µM (top of the series),-8.55%
same,"activity change, negative = inhibition",[14]; at 38 µM (top of the series),7.43%
same,"activity, negative = inhibition",[15]; at 17.2 µM (top of the series),9.79%
same,"activity, negative = inhibition",[15]; at 38 µM (top of the series),-27.3%
same,outcome,[16],inactive
same,Potency,[17],inactive
same,outcome,[18],inactive
same,outcome,[19],inactive
same,Potency,[3],inactive
same,Potency,[4],inactive
same,Potency,[5],inactive
same,Potency,[6],inactive
same,Potency,[7],inactive
same,Potency,[8],inactive
same,Potency,[9],inactive
same,outcome,[20],inactive
same,activation,[12],1%
same,Potency,[1],inactive
same,Potency,[10],inactive
NCC1OC(O[C@@H]2[C@H](O)[C@@H](OC3C(O)C(N)CC(N)C3OC3OC(CO)C(O)C(O)C3N)O[C@@H]2CO)C(N)C(O)C1O (some centres not stated),Potency,[3],inactive
same,Potency,[4],inactive
same,Potency,[5],inactive
same,Potency,[6],inactive
same,Potency,[7],inactive
same,Potency,[8],inactive
same,Potency,[9],inactive
same,outcome,[20],inactive
same,activation,[12],1.44%
same,Potency,[10],inactive
NC(=O)C1=CN(C2OC(COP(=O)(O)OP(=O)(O)OC[C@H]3O[C@@H](n4cnc5c(N)ncnc54)[C@H](OP(=O)(O)O)[C@H]3O)C(O)C2O)C=CC1 (some centres not stated),Potency,[3],inactive
same,Potency,[4],inactive
same,Potency,[5],inactive
same,Potency,[6],inactive
same,Potency,[7],inactive
same,Potency,[8],inactive
same,Potency,[9],inactive
same,Potency,[13],inactive
same,activation,[12],-0.125%
same,Potency,[10],inactive
NCCNC(=O)c1ccc(Cl)cc1,"activity change, negative = inhibition",[14]; [21],-4.17% [at 38 µM]
same,"activity, negative = inhibition",[15]; [21],-2.11% [at 38 µM]
same,outcome,[16],inactive
same,Potency,[17],inactive
same,outcome,[18],inactive
same,outcome,[19],inactive
same,Potency,[3],inactive
same,Potency,[4],inactive
same,Potency,[5],inactive
same,Potency,[6],inactive
same,Potency,[7],inactive
same,Potency,[8],inactive
same,Potency,[9],inactive
same,activation,[12],0.625%
same,Potency,[10],inactive
N=C(N)SCCc1cccc(CCSC(=N)N)c1,"activity change, negative = inhibition",[14]; [21],7.41% [at 38 µM]
same,"activity, negative = inhibition",[15]; [21],0.643% [at 38 µM]
same,outcome,[16],inactive
same,Potency,[17],inactive
same,outcome,[18],inactive
same,outcome,[19],inactive
same,Potency,[3],6.31 µM (active)
same,Potency,[4],2.24 µM (active)
same,Potency,[5],3.16 µM (active)
same,Potency,[6],10 µM (active)
same,Potency,[7],7.08 µM (active)
same,Potency,[8],1 µM (active)
same,Potency,[9],8.91 µM (active)
same,outcome,[20],inactive
same,Potency,[13],inactive
same,activation,[12],0.562%
